Source: PubChem BioAssay (EPA / NIEHS)
Inconclusive results are not listed. Calls of active or inactive are those of the source. Rule for the calls: active = hit-call score of the fitted dose curve at least 0.9, where 1 is the maximum; inconclusive = response in the unintended direction; inactive = score below 0.9.

Molecular target: Ratio of Nucleoli Translocation and Cytoplasm, AR (gene 367) (UniProt P10275)
Experiment: UPITT_HCI_U2OS_AR_TIF2_Nucleoli_Cytoplasm_Ratio_Antagonist: University of Pittsburgh U2OS Androgen Receptor-Transcriptional Intermediary Factor 2 (AR-TIF2) Antagonism High Content Imaging Assay for Ratio of Nucleoli Translocation and Cytoplasm (AID 2283999);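 note: antagonists lower the DHT-driven ratio of nucleolar to cytoplasmic red signal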
In short: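 U2OS cells co-expressing RFP-tagged human AR and GFP-tagged TIF2, antagonist mode with DHT as baseline. Nucleolar-to-cytoplasmic red fluorescence ratio imaged by high-content microscopy; final compound 20 uM (0.2% DMSO) primary, 0.195–50 uM (0.5% DMSO) concentration-response.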

Ratio of Nucleoli Translocation and Cytoplasm, AR (gene 367), sequence (P10275 whole entry, looked up): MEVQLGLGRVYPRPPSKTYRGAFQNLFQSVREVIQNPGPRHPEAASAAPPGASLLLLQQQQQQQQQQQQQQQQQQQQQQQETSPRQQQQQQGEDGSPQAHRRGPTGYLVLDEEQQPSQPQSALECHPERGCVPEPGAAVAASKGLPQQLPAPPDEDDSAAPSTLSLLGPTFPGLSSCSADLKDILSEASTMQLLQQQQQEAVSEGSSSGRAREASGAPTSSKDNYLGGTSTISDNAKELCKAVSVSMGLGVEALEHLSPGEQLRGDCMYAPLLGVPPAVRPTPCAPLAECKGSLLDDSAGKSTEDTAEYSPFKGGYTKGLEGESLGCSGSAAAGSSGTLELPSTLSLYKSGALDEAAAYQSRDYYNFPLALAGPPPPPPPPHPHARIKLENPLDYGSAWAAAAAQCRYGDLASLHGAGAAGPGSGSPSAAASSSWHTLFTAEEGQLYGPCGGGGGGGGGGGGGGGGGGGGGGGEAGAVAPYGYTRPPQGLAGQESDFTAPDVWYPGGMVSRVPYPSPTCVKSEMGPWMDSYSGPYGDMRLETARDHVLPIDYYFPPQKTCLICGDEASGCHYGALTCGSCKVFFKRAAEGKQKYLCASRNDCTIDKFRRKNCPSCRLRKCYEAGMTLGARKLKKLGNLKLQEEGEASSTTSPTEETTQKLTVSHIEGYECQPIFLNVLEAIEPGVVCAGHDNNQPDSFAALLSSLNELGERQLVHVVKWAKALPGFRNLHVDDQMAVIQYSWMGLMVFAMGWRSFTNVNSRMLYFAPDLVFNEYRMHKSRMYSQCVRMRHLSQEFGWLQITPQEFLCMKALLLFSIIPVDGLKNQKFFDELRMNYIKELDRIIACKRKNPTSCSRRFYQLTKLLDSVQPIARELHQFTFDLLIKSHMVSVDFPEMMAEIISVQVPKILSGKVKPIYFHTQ

Structure (SMILES) | outcome | AC50
O=S1OCC2C(CO1)C1(Cl)C(Cl)=C(Cl)C2(Cl)C1(Cl)Cl (configuration not stated) | inactive | 
O=[N+]([O-])c1c(Cl)c(Cl)c(Cl)c(Cl)c1Cl | inactive | 
Oc1ccc(Cl)cc1Cc1ccccc1 |  | 7.42 µM (active)
CCCN(CCC)c1c([N+](=O)[O-])cc(C(F)(F)F)cc1[N+](=O)[O-] | inactive | 
C[C@H]1[C@H](c2ccc(Cl)cc2)SC(=O)N1C(=O)NC1CCCCC1 | inactive | 
C#CCN1C(=O)COc2cc(F)c(N3C(=O)C4=C(CCCC4)C3=O)cc21 | inactive | 
CCC(C)(C)C(=O)OC1=C(c2ccc(Cl)cc2Cl)C(=O)OC12CCCCC2 | inactive | 
